DUSP3 inh: VHR1 phosphatase inhibitors, primary screen, biochemical, colorimetric, HTS. Dual specificity protein phosphatase 3 (Homo sapiens), P51452. hit rate 0.7% among 50,000. inhibition, % at 20 µM. AID 1992, 2009. recombinant VHR phosphatase, colorimetric substrate read-out; in the data active = inhibition above about 60%
Target sequence (P51452 whole entry, looked up): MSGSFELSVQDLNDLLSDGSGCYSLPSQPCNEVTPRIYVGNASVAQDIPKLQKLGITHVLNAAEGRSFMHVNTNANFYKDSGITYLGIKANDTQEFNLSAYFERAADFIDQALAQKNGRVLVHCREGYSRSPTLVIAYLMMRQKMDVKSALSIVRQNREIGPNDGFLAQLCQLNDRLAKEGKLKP
An asterisk follows results filed as active. Only a selection was taken, and hits are over-represented in it overall.

What do the screens show for `O=C1NC(=O)N(c2ccccc2)C(=O)/C1=C\c1cccn1-c1ccc([N+](=O)[O-])cc1`?
DUSP3 inh: 24.7

Results for COc1ccc(N2C(=O)/C(=C/c3cc(Br)cc(OC)c3O)SC2=S)cc1 ?
DUSP3 inh: 6.0

What do the screens show for `O=C1NC(=S)N(c2cccc(Cl)c2)C(=O)/C1=C\c1ccc(N2CCCC2)cc1`?
DUSP3 inh: 53.0

Results for COc1ccc(C2CC(=O)C3=C(C2)Nc2ccccc2NC3c2cccs2)cc1 (centres undefined) ?
DUSP3 inh: -6.7

Results for COc1ccc(N2C=Nc3ccc(C)c4nc(C)cc2c34)cc1 ?
DUSP3 inh: -21.8

Results for COc1ccc(/C=N\Nc2cc(C)c3ccccc3n2)cc1 ?
DUSP3 inh: -13.6

Results for COc1ccc(C2CC(=O)C3=C(C2)Nc2ccccc2N(C(C)=O)C3c2ccc(OC)c(OC)c2)cc1 (centres undefined) ?
DUSP3 inh: -0.4

How did O=C(/C(=N/O)n1cnc([N+](=O)[O-])n1)c1ccccc1 do in these assays?
DUSP3 inh: -14.6

How did CN1C(=O)/C(=C\c2ccc([N+](=O)[O-])o2)SC1=S do in these assays?
DUSP3 inh: -3.6

Results for CCOc1cccc(=O)c2c(C)[nH]c(C)c12 ?
DUSP3 inh: 75.3*

How did CCN1C(=O)/C(=C/c2ccoc2)C(=O)NC1=S do in these assays?
DUSP3 inh: 92.8*

Results for COC(=O)c1sc(NC(=O)c2cc([N+](=O)[O-])ccc2Cl)c(C(=O)OC)c1C ?
DUSP3 inh: -8.4

Results for COc1ccc(Br)cc1/C=C/C(=O)Nc1ccc(C)cc1[N+](=O)[O-] ?
DUSP3 inh: -5.1

What do the screens show for `O=C1CC(c2ccc(Cl)cc2)CC2=C1C(c1cc3c(cc1[N+](=O)[O-])OCO3)Nc1ccccc1N2` (centres undefined)?
DUSP3 inh: -3.1

How did O=C1NN(c2ccccc2)C(=O)/C1=C/c1cccn1-c1ccc([N+](=O)[O-])cc1 do in these assays?
DUSP3 inh: -0.8

What do the screens show for `COc1ccc(C2CC(=O)C3=C(C2)Nc2ccccc2NC3c2cccc(Br)c2)cc1` (centres undefined)?
DUSP3 inh: 1.0

Results for Cc1ccc(/C=C2\C(=O)NC(=S)N(c3ccc(Br)cc3)C2=O)o1 ?
DUSP3 inh: 26.2

What do the screens show for `Cc1cccc(N2C(=O)NC(=O)/C(=C/c3ccc(Br)o3)C2=O)c1`?
DUSP3 inh: 29.6

What do the screens show for `NC(=O)C(=O)Nc1cccc2ccccc12`?
DUSP3 inh: -0.2

Results for Cc1ccc(NC(=O)CN(c2cccc([N+](=O)[O-])c2)S(=O)(=O)c2ccccc2)cc1Cl ?
DUSP3 inh: -22.0

Results for COc1ccc(CCNC(=O)c2cc(Cl)ccc2Cl)cc1OC ?
DUSP3 inh: 5.1

Results for Cc1ccc(C)n1-c1cc(C(=O)O)cc(C(=O)O)c1 ?
DUSP3 inh: 25.9

Results for CCOC(=O)CC1(C)NN=C(c2ccccc2)S1 (centres undefined) ?
DUSP3 inh: -13.8

Results for C(/C=C/c1ccco1)=N/N1CCN(c2ccccc2)CC1 ?
DUSP3 inh: 40.9

How did Cc1ccc2c(c1)NC(c1ccc(F)cc1)C1=C(CC(c3ccccc3)CC1=O)N2 (centres undefined) do in these assays?
DUSP3 inh: -27.8

What do the screens show for `O=C(NC(=S)Nc1cccc(-c2nc3ccccc3o2)c1)c1ccco1`?
DUSP3 inh: 3.6

Results for COc1ccc(N2C(=O)NC(=O)/C(=C/c3ccc(-c4ccc(C(=O)O)cc4)o3)C2=O)cc1 ?
DUSP3 inh: 45.9

What do the screens show for `O=C1c2ccccc2/C(=N/N=C/C=C/c2ccco2)C1C(=O)C(c1ccccc1)c1ccccc1` (centres undefined)?
DUSP3 inh: 88.3*

How did CC(C)Oc1ccccc1C1CC(=O)Nc2c1cc(Br)c1ccccc21 (centres undefined) do in these assays?
DUSP3 inh: 108.2*

How did COc1ccc(-c2csc(NC(=O)c3ccccc3OC)c2C(=O)O)cc1 do in these assays?
DUSP3 inh: 15.9

Results for O=C(Nc1ccccc1C(F)(F)F)c1ccc(Cl)cc1Cl ?
DUSP3 inh: -20.2

How did COc1ccc(N(CC(=O)NN=C2CCN(C)CC2)S(=O)(=O)c2ccccc2)cc1Cl do in these assays?
DUSP3 inh: -22.2

How did O=C1CC(c2ccccc2)CC2=C1C(c1ccc(Cl)c(Cl)c1)Nc1ccccc1N2 (centres undefined) do in these assays?
DUSP3 inh: -16.6

How did O=C(Nc1c(Cl)cccc1Cl)C1C2CC/C=C\CC/C=C/CCC21 (centres undefined) do in these assays?
DUSP3 inh: 111.6*

What do the screens show for `Cc1ccc(-n2nc3cc(C)c(NC(=O)c4cc(Cl)ccc4Cl)cc3n2)cc1`?
DUSP3 inh: -28.2

What do the screens show for `Cn1cccc1/C=C1/C(=O)NC(=S)N(c2ccc(Cl)cc2)C1=O`?
DUSP3 inh: 70.4*

How did Cc1ccc(OCC(=O)Nc2sc3c(c2C(N)=O)CCC3)c(C)c1 do in these assays?
DUSP3 inh: 16.1

Results for CC(Oc1ccc2oc(-c3ccccc3)c(C(=O)O)c2c1)C(=O)O (centres undefined) ?
DUSP3 inh: 80.6*

What do the screens show for `CCC(=O)N1c2ccccc2NC2=C(C(=O)CC(c3ccccc3)C2)C1c1ccc([N+](=O)[O-])cc1` (centres undefined)?
DUSP3 inh: 9.6
